The target of the first assay is PUM1 PUF domain R5-KHS (Homo sapiens, UniProt Q14671 828-1176, C1007K;R1008H;Q1011S). The assay is described as follows: yeast three-hybrid, YBZ-1, SC-Leu-His + 0.5 mM 3-AT, 4 days. Particulars: tags: N-Gal4 AD-HA kept; label: inside an RPR1-promoter hybrid RNA with tandem MS2 sites; ssRNA. The gist of the method:
(§1)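 The interaction score is the logarithmic change in variant frequency from input to selection. It uses log2, with a pseudocount of 1 for absent variants, and frequencies came from PCR-amplified, Illumina-sequenced repeat regions. The libraries were Pumilio-1 PUF domains randomized at the three base-contacting residues per repeat, co-expressed with matching RNA elements in strain YBZ-1 (LexA–MS2 coat fusion, HIS3 reporter). Plating lasted four days on SC-Leu (input) or SC-Leu-His + 0.5 mM 3-AT (selection).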
Regarding “GGCUAGAACUAGUGGAUCCCCCGGCGCCCGGCGGCUCGAGCCCGGGUAAGUGUAAAUAGUCUGCAUGCCGCCGGGCGCCAUGCCUGCAGGUCGACUCUAGAAAACAUG”, the binding signal is 2.33 log2 enrichment (interaction score).
As to “GGCUAGAACUAGUGGAUCCCCCGGCGCCCGGCGGCUCGAGCCCGGGUAAGUGUUAAUAGUCUGCAUGCCGCCGGGCGCCAUGCCUGCAGGUCGACUCUAGAAAACAUG”, the binding signal is 6.04 log2 enrichment (interaction score).
For the sequence “GGCUAGAACUAGUGGAUCCCCCGGCGCCCGGCGGCUCGAGCCCGGGUAAGUGUCAAUAGUCUGCAUGCCGCCGGGCGCCAUGCCUGCAGGUCGACUCUAGAAAACAUG”, the binding signal is 4.98 log2 enrichment (interaction score).
Turning to “GGCUAGAACUAGUGGAUCCCCCGGCGCCCGGCGGCUCGAGCCCGGGUAAGUGUGAAUAGUCUGCAUGCCGCCGGGCGCCAUGCCUGCAGGUCGACUCUAGAAAACAUG”, the binding signal is 2.1 log2 enrichment (interaction score).

The target in the next assay is PUM1 PUF domain R4-WGS (Homo sapiens, UniProt Q14671 828-1176, N971W;H972G;Q975S). Described as above. Particulars: tags: N-Gal4 AD-HA kept; label: inside an RPR1-promoter hybrid RNA with tandem MS2 sites; ssRNA. The gist of the method:
as §1
For “GGCUAGAACUAGUGGAUCCCCCGGCGCCCGGCGGCUCGAGCCCGGGUAAGUGUAAAUAGUCUGCAUGCCGCCGGGCGCCAUGCCUGCAGGUCGACUCUAGAAAACAUG”, the binding signal was 3.11 log2 enrichment (interaction score).
Same read-out and setting: in the case of “GGCUAGAACUAGUGGAUCCCCCGGCGCCCGGCGGCUCGAGCCCGGGUAAGUGUAUAUAGUCUGCAUGCCGCCGGGCGCCAUGCCUGCAGGUCGACUCUAGAAAACAUG” it was 5.21 log2 enrichment (interaction score); in that of “GGCUAGAACUAGUGGAUCCCCCGGCGCCCGGCGGCUCGAGCCCGGGUAAGUGUACAUAGUCUGCAUGCCGCCGGGCGCCAUGCCUGCAGGUCGACUCUAGAAAACAUG”, 2.86 log2 enrichment (interaction score).

The record behind these values is publication PMC8384837, “Expanding the binding specificity for RNA recognition by a PUF domain”.
